Source: PubChem (National Center for Advancing Translational Sciences (NCATS))
Giardia FBPA inh: blocks Giardia fructose-bisphosphate aldolase activity; A8B2U2; purified Giardia FBPA; Potency, µM (series often up to 59.6 µM), for inactives: at the highest dose activity, negative = inhibition, most hits filed as inhibitors; 290,000 tested, 0.71% active; AID 2451; further: potency means the concentration at half of the fitted maximal effect; nearly all actives have a fitted effect of over 55% in size
Target sequence (A8B2U2 whole entry, looked up): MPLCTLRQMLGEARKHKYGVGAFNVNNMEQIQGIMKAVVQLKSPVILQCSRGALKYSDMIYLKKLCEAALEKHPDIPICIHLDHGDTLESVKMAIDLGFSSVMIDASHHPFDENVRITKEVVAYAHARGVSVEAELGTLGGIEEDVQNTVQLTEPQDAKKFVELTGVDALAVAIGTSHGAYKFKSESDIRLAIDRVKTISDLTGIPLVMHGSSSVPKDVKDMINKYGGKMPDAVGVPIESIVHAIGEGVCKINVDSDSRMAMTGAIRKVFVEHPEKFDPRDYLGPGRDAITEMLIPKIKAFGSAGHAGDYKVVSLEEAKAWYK
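40 nM FBPA preincubated 10 min at RT with compound (up to 57.5 uM final), then substrate plus GAPDH/TPI/NAD/arsenate coupling and diaphorase/resazurin added. Fluorescence read after 20 min at RT, 525/598 nm.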
Vaccinia Venus: inhibitors of vaccinia virus (Venus reporter); Potency, µM (titrated, usually from 36.5 µM), for the others: at the highest dose activity change, negative = inhibition, actives largely listed as inhibitors; AID 720580; Vaccinia virus Venus reporter expression, fluorescence; 330,000 tested, 0.46% active; calls by dose curve; tested in A549 cells; further: potency means the concentration at half of the fitted maximal effect; nearly all actives have a fitted effect of over 30% in size
HCMV antiviral: inhibitors of human cytomegalovirus; HFF cells, HCMV-luciferase reporter, 72 h; active compounds read low; activity change, negative = inhibition, % at 57.5 µM; 410,000 tested, 4.5% active; AID 1259415; in the data active means activity change below about -60%; inconclusive means no clear call, values can overlap the other calls; inactive means above about -39%
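Luciferase read-out from HCMV-luciferase-infected HFFs (MOI 1 PFU/cell) 72 h post infection at 37C; compounds added after 16 h cell attachment; activity normalized between buffer-only basal and Salinomycin (10uM) inhibitor controls.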
Vaccinia mCherry: vaccinia inhibition (mCherry reporter) | AID 720579 | Vaccinia virus mCherry reporter infection, fluorescence | 310,000 tested, 0.63% active | Potency, µM (top dose mostly 36.5 µM), for inactives: at the highest dose activity change, negative = inhibition, usual class: inhibitors; calls by dose curve; tested in A549 cells; further: potency means the concentration at half of the fitted maximal effect; nearly all actives have a fitted effect of over 35% in size
HCV inh: HCV inhibition; 340,000 tested, 3.4% active; Potency, µM (titrated, usually from 41.8 µM), without a hit: at the top dose activity change, negative = inhibition, most hits filed as inhibitors; Huh7.5.1 HCVcc-Cre infection, luciferase reporter, 44 h; further: potency means the concentration at half of the fitted maximal effect
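Antiviral activity was scored by luciferase reporter output from cells infected with HCVcc-Cre (~0.5 moi) in presence of compound, 44 h infection period, cells seeded 1,000/well 4 h prior.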
FMDV antiviral: foot and mouth disease virus antiviral activity; FMDV antiviral cell-based qHTS; 410,000 tested, 1.2% active; Potency, µM (doses to about 57.9 µM), for the others: at the top dose activity change, negative = inhibition, most hits filed as inhibitors; AID 1159524; calls by dose curve; tested in HEK293T cells; further: read-out not given here; potency means the concentration at half of the fitted maximal effect; nearly all actives have a fitted effect of over 45% in size
Starred values were filed as active, the others as inactive; i = inactive; ? = inconclusive; . = no result given; ! = a repeat was not active. Most compounds without a hit are left out; they make up all but 7.5% or so of the library. Unless noted, the call rests on the fitted dose curve; in most records, active means well fitted curve in the direction sought with a large enough effect; inconclusive means small, poorly fitted or top-dose-only effect, or another doubt; inactive means no such curve, though single readings can be large; an effect the other way counts as inactive or inconclusive. On the % scale 0 is the no-effect control and ±100 the full control effect.

SMILES	Giardia FBPA inh	Vaccinia Venus	HCMV antiviral	Vaccinia mCherry	HCV inh	FMDV antiviral
COCc1c(C#N)c(NCCc2ccccc2)nc(C)c1[N+](=O)[O-]	-10%	-4%	75	i	-9%	-17%
Cc1ccc(NC(=O)Cn2ncc(Cl)c(Cl)c2=O)cc1S(=O)(=O)N1CCCCC1	.	.	0	.	10µM*	28µM*
Cc1cccn2c(=O)c(C=O)c(Nc3ccccc3)nc12	5%	-2%	.	i	?	-2%
CCOc1ccc(Br)cc1S(=O)(=O)N1CCC(C(N)=O)CC1	0%	-4%	-64*	-7%	26%	45%
O=C(NCc1cccn1Cc1ccccc1)Nc1ccc(Br)cc1F	.	-23%	-83*	-13%	.	-11%
Cc1ccccc1-n1ncc2c(SCC(=O)NC3CCCC3)ncnc21	25%	-20%	-72*	-21%	4µM*	?
CCC(C)(C)NS(=O)(=O)c1cc(CN2C(=O)c3cccnc3C2=O)ccc1OC	5%	.	?	.	9%	-8%
Cc1cccc(N2C(=O)NC(=O)/C(=C\c3cnc(-c4ccccc4)nc3)C2=O)c1	-7%	-1%	-10	i	11µM*	-12%
CCC1CCCCN1CCCNC(=O)c1cc2c(Cl)nc3ccc(C)cc3c2s1 (centres undefined)	.	?	-106*	-28%	.	-20%
CCOC(=O)NC(C(Cl)(Cl)Cl)S(=O)(=O)c1ccccc1 (centres undefined)	-7%	-6%	22	i	1%	?
CCC(=NCc1cc(OC)cc(OC)c1)c1c(O)n(C2CCCCC2)c(=O)[nH]c1=O	-5%	.	13	.	?	?
COc1ccccc1C(=O)NNC(=O)c1cccc(C)c1	-12%	3%	72	-17%	5%	36%
CCOc1nc(-c2ccc(C)cc2)ccc1-c1noc(-c2ccccc2F)n1	.	-13%	0	-9%	.	-1%
COc1ccc([C@H]2CC(=O)C=C(c3cc(Cl)ccc3C)C2)cc1	.	-12%	-36	i	-22%	-22%
Cc1cccc2nc(-c3ccccn3)c(Nc3ccc(F)cc3)n12	.	?	-97*	10µM*	.	?
CCN(c1ccc(Cl)cc1)S(=O)(=O)c1nnc(NC(=O)C2CCCCC2)s1	.	-23%	-64*	-23%	.	-18%
COc1cc(CNCCNC(=O)c2nonc2N)ccc1OCc1ccc(Cl)nc1	-5%	.	?	.	-28%	-25%
Cc1ccc(S(=O)(=O)c2nnn3c2nc(N2CCOCC2)c2ccccc23)cc1	-2%	.	9	.	11µM*	-4%
O=C(NCc1ccc(F)c(F)c1)c1cnc(N2CCN(CCc3ccccc3)C2=O)o1	.	.	3	.	.	.
CCOc1ccc(C(=O)Nc2cnn(Cc3ccc(Cl)c(Cl)c3)c2)cc1	-11%	.	-70*	.	13µM*	?
Cc1cc(C)cc(N(CCC#N)C(=O)COC(=O)Cn2[nH]c(=O)c3ccccc3c2=O)c1	.	-9%	-16	-8%	-4%	-12%
CC(=O)OC1CCC2(C)C(CCC3C4CC=C(C(C)=O)C4(C)OC(=O)CC32)C1 (centres undefined)	.	11µM*	-76*	?	.	13µM*
O=C(CSc1nnc(Cn2nnc3ccccc32)o1)Nc1ccc(Cl)cc1	0%	-19%	-10	-25%	12%	9%
COc1ccc(/C=C2/SC(=S)N(CCCC(=O)Nc3ccccc3C(=O)O)C2=O)cc1	-4%	20%	-34	i	28%	8.9µM*
O=C(Nc1cccc(OCc2cc(=O)n3c4c(sc3n2)CCCC4)c1)c1ccc(F)cc1	.	-8%	1	-5%	.	-19%
Cc1nn(Cc2ccc(Cl)cc2Cl)c(C)c1NC(=O)Cn1nc([N+](=O)[O-])c(Cl)c1C	17%	-10%	-2	.	?	?
